Test results published in PubChem BioAssay AID588852 (The Scripps Research Institute Molecular Screening Center, 2011).
In all, about 360,000 compounds went through this assay and about 4,600 (1.3%) were called active. The list comes from a sample in which actives are over-represented; it also holds similar structures and randomly drawn compounds. Values without a mark were called inactive.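 How the source made its calls: active means percent inhibition above its own plate's cutoff, namely the mean of that plate's compound wells plus 3 SD; inactive means the rest.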 Peptide text beside a SMILES is read from it. * marks the point of attachment. Bz = O=C(c1ccccc1)*

Each compound was assayed against Muscarinic acetylcholine receptor M1 (Homo sapiens) (UniProt P11229) (assay: human M1 muscarinic receptor antagonists, primary screen, CHO-K1 cells, Fluo-8 calcium fluorescence, 1536-well (AID 588852;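 further: peak over basal fluorescence ratio during 140 s after agonist addition; 0% = ACh EC80 plus DMSO and 100% = DMSO alone without agonist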)). Conditions: CHO-K1 hM1, Fluo-8 calcium fluorescence, ACh EC80 antagonist; at 3 µM; active compounds read high.
Chain of Muscarinic acetylcholine receptor M1 (Homo sapiens) (P11229 whole entry, looked up): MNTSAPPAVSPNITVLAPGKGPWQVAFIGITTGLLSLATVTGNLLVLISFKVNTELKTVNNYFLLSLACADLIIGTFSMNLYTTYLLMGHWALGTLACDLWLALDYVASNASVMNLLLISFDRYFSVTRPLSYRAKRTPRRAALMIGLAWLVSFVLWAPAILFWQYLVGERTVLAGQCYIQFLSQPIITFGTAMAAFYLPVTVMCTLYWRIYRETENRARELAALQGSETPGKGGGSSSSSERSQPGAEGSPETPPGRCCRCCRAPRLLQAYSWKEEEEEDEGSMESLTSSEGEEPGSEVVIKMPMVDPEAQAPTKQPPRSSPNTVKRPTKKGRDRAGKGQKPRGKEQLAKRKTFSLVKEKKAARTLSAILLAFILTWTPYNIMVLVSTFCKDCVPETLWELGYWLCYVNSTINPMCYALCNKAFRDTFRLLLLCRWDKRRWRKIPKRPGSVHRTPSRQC
In the case of `CN1CCN(CCCNC(=O)c2ccc(/C=C3\Oc4ccccc4N(Cc4ccc(Cl)cc4)C3=O)cc2)CC1`, the inhibition was 53.5% (active).
Compound `CCCCOc1ccc(C(C)(O)CCN2CCOCC2)cc1` (stereo not given) has an inhibition of -7.98%.
For `CCC(C(=O)Nc1ccc(C(C)C)cc1)c1ccccc1` (stereo not given), the inhibition was 37.1% (active).
`O=C(NC(Cc1ccccc1)C(=O)N1CCCC1C(=O)O)c1ccccc1` (stereo not drawn) (Bz-Phe-Pro-OH; configuration not given here) was tested, and the inhibition was -9.18%.
With `CCOC(=O)[C@H]1Nc2ccc(Cl)cc2[C@@H]2[C@H]1C1CC(c3ccccc31)N2C(=O)OCc1ccccc1` (stereo not given in full) the inhibition was 6.68%.
With `CCCCCC(O)(CCN1CCCCC1)c1ccccc1` (stereo not given) the inhibition was 99.8% (active).
Work on `C[C@@H]1CN([C@H](C)CO)C(=O)c2cc(Br)cnc2O[C@@H]1CN(C)Cc1cncnc1` yielded an inhibition of -11.6%.
With `CCOC(=O)c1ccccc1NS(=O)(=O)c1c(C)nc2sccn2c1=O` the inhibition was 6.39%.
With `CN(C(=O)CN1CCN(c2cc(-c3ccc(OCc4ccccc4)cc3)ncn2)CC1)c1ccccc1` the inhibition was 30.1% (active).
With `Cc1cccc(C(=O)N2CCC(c3nc4ccccc4s3)CC2)c1` the inhibition was 41.2% (active).
Work on `CC1=C(C(=O)N2CCOCC2)CC(CC(=O)NCc2cccs2)C(=O)N1CCCN1CCCC1=O` (stereo not given) yielded an inhibition of 4.82%.
`CCN(CC)S(=O)(=O)c1ccc(N(C)CCc2ccc(OC)c(OC)c2)nc1` showed an inhibition of -0.86%.
`CC1(C)CC(=O)C=C(N2CCOCC2)C1` gave an inhibition of -7.94%.
In the case of `CC1CCN(CCCn2c(SCC(=O)NC3CCCC3)nc3ccccc3c2=O)CC1`, the inhibition was 31.2% (active).
`COc1cc(C2OC(c3cc(OC)c(OC)c(OC)c3)C(C)C2C)cc(OC)c1OC` (stereo not given) was tested, and the inhibition was 0.63%.
Compound `C=CCOC(=O)C1=C[C@@H](c2ccc3c(c2)OCO3)C[C@@H](OCCCCO)O1` has an inhibition of -1.17%.
`COc1ccc(CCNc2ncnc3nc[nH]c23)cc1OC` was tested, and the inhibition was 5.06%.
For `COc1c(C)cc(C(O)c2ncc(-c3cccc(C(F)(F)F)c3)[nH]2)cc1C` (stereo not given), the inhibition was -5.01%.
`CSCCC(NC(=O)COc1ccccc1)C(=O)Nc1ccc(C)cc1` (stereo not given) was tested, and the inhibition was -7.4%.
`COc1ccc(NC(C(=O)Nc2cccc(C(C)=O)c2)c2ccccc2)cc1` (stereo not given) gave an inhibition of -3.24%.
`CCc1nc2nc(C)c(NS(=O)(=O)c3ccc4c(c3)CCCC4)c(=O)n2[nH]1` showed an inhibition of 12.2%.
Compound `CC(C)c1nc2sc3c(c2c(=O)n1N)CC(C)(C)OC3` has an inhibition of -0.09%.
`COc1cc(CN2CCCC(C(=O)c3ccc(SC)cc3)C2)cc(Cl)c1O` (stereo not given) showed an inhibition of -1.81%.
With `Cc1cc(NC(=O)COC(=O)c2ccc(F)c(S(=O)(=O)N3CCOCC3)c2)no1` the inhibition was -35%.
Compound `O=C(Nc1cccc(Cl)c1N1CCOCC1)c1cccnc1` has an inhibition of -2.23%.
With `CC1(Cc2ccccc2C#N)C(=O)Nc2ccc(-c3ccc4[nH]ccc4c3)cc21` (stereo not given) the inhibition was 8.72%.
`O=C(Nc1cccc(Cl)c1)c1cc([N+](=O)[O-])ccc1N1CCN(CCO)CC1` gave an inhibition of -7.1%.
Work on `CCOc1ccc(C(=O)Nc2ccc(S(=O)(=O)Nc3cc(C)on3)cc2)cc1` yielded an inhibition of 0.49%.
`CC(C(=O)NC1CCCCC1)N1C(=O)c2cccc3cccc1c23` (stereo not given) showed an inhibition of 8.39%.
With `O=C(CN1CCCCC1)N1c2ccccc2Sc2ccc(C(F)(F)F)cc21` the inhibition was 96.8% (active).
With `CN(C)CCOC(=O)C(c1ccccc1)C1(O)CCCC1` (stereo not given) the inhibition was 99.4% (active).
For `CCOc1ccc(Nc2nc(Cc3nnc(SCC(=O)NC4CCCC4)n3C)cs2)cc1`, the inhibition was -22.9%.
Compound `OCCc1ccc(NCCc2ccco2)cc1` has an inhibition of 0.71%.
`CN(C)C(=O)c1cccc(-c2cnc3c(NC=O)cc(-c4ccc(F)cc4)cn23)c1` showed an inhibition of -4.58%.
For `O=C1CCN(CCc2ccccc2)CCN1CCOc1ccccc1`, the inhibition was -21.3%.
`Cc1cc(/C=C2/SC(=O)N(CC(=O)N3CCCC3)C2=O)ccc1N1CCOCC1` was tested, and the inhibition was -1.78%.
For `Cc1ccc(Sc2ccc(NC(=O)c3ccc(F)cc3)cc2C#N)cc1`, the inhibition was 9.62%.
In the case of `CN1C=CC=C/C1=C1\SC(=S)N(Cc2ccccc2)C1=O`, the inhibition was 19.7%.
In the case of `CN(C)Cc1ccc(F)cc1Sc1cc(Cl)ccc1Cl`, the inhibition was 91.5% (active).
Compound `O=C(NCc1cccnc1)c1nc(-c2cccs2)no1` has an inhibition of -2.8%.
Work on `CCc1ccc(NC(=O)C(=O)N/N=C(\C)CC(=O)NCCOC)cc1` yielded an inhibition of -7.5%.
With `CCCCN1C(N)=NC[C@@H]1Cc1ccccc1` the inhibition was -1.32%.
For `CC(=O)c1cccc(OCc2cc(C(=O)NC(C)Cc3cccnc3)no2)c1` (stereo not given), the inhibition was 18.6%.
`O=C(NCCCO)c1cc2c([nH]c3ccccc32)c(-c2ccc(F)cc2)n1` was tested, and the inhibition was 1.06%.
`Cc1sc2ccccc2c1CNC[C@H]1O[C@@H](n2ccc(=O)[nH]c2=O)[C@H](O)[C@@H]1O` showed an inhibition of -6.07%.
`CCc1ccccc1NC(=O)NCCN1CCCCC1` gave an inhibition of -20.3%.
With `CCOC(=O)/C(N=Nc1cc(C(=O)O)cc(C(=O)O)c1)=C(\O)CCl` the inhibition was -12%.
Compound `CN(C)CCNC(=O)c1ccc(-c2cn3c(-c4ccc(Oc5ccccc5)cc4)cnc3cn2)cc1` has an inhibition of -3.33%.
Compound `O=Cc1cn(CCOc2ccc(F)cc2)c2ccccc12` has an inhibition of 7.49%.
For `FC(F)(F)c1ccccc1Cc1c(-c2ccccc2)nc2c3ccccc3ccn12`, the inhibition was -26%.
`COc1cccc(C=CC(=O)C=CC=Cc2ccccc2)c1` gave an inhibition of -3.17%.
Compound `Cc1ccc2nc(-c3ccco3)c(Cc3cccc(Cl)c3)n2c1` has an inhibition of -5.65%.
`COc1ccc(CNS(=O)(=O)c2ccc(NC(=O)N3CCCCC3)cc2)cc1` was tested, and the inhibition was 33.3% (active).
With `CC(=O)Nc1cc(-c2ccc(N3CCN(C)CC3)cc2)cn2c(-c3ccc(F)cc3)cnc12` the inhibition was -18.1%.
With `Cc1occc(=O)c1OCc1ccc(F)cc1` the inhibition was -6.78%.
Work on `CCc1ccc[n+](-c2nc([O-])sc2C=O)c1` yielded an inhibition of -4.29%.
With `COc1ccc(CN(C)C(=O)Cc2ccsc2)c(OC)c1OC` the inhibition was -4.83%.
`CCN(CC(=O)NC(C)C)C(=O)c1cc(S(=O)(=O)N2CCCCC2)ccc1N1CCCCC1` showed an inhibition of -0.72%.
Work on `COc1cc(CN2CCN(Cc3ccc(C)cc3)CC2)c([N+](=O)[O-])cc1OC` yielded an inhibition of -6.59%.
For `CCCc1nc2c3ccccc3ccn2c1Cc1ccccc1C(F)(F)F`, the inhibition was 0.78%.
In the case of `CCC(C)NCCOCCOc1ccc(Br)cc1C` (stereo not given), the inhibition was 34.6% (active).
Compound `COc1ccc(CC2(CO)CCN(Cc3cnn(C)c3)CC2)cc1` has an inhibition of 1.8%.
For `CCOC(=O)c1nnn(CC(=O)Nc2cccc(F)c2)c1C(=O)OCC`, the inhibition was -2.12%.
`CCN1CCC(O)(/C=C/c2ccc(C)cc2)C(C(=O)/C=C/c2ccc(C)cc2)C1` (stereo not given) was tested, and the inhibition was 5.04%.
With `CCN(CC)S(=O)(=O)c1ccc(N(C)Cc2ccc(C(F)(F)F)cc2)nc1` the inhibition was 61.2% (active).
`O=C(CCNc1n[nH]c(=O)[nH]c1=O)N/N=C\c1ccc(Br)cc1` was tested, and the inhibition was -20%.
For `CC1(C)Cc2c(sc3nc4n(c(=N)c23)CCCCC4)CO1`, the inhibition was 53.3% (active).
Work on `COCC(C)NCc1cc(Br)ccc1OC` (stereo not given) yielded an inhibition of -2.87%.
With `Cc1cc(C)cc(OCC(=O)Nc2ccc(S(=O)(=O)Nc3ccccn3)cc2)c1` the inhibition was -5.97%.
For `O=C(NCC(=O)N(Cc1cccs1)C(C(=O)NC1CCCCC1)c1ccco1)c1cccs1` (stereo not given), the inhibition was 35.6% (active).
Compound `CCc1noc(C)c1C(=O)N1CCCSC1=Nc1ccccc1OC` has an inhibition of 3.24%.
In the case of `CC(=O)N1CCCc2cc(S(=O)(=O)N3CCCC(C(=O)N4CCN(c5cccc(Cl)c5)CC4)C3)ccc21` (stereo not given), the inhibition was 57.1% (active).
In the case of `CC(C)(C)C(=O)NC1CC2CCCC(C1)N2C(=O)Nc1ccccc1F` (stereo not given), the inhibition was -7.35%.
`CCN1CCN(c2ccc([N+](=O)[O-])cc2C(=O)c2ccc(Cl)cc2)CC1` was tested, and the inhibition was 96.3% (active).
Work on `COc1cc2ccccc2cc1C(=O)Nc1ccncc1` yielded an inhibition of -10.8%.
Work on `CC(C)N1CCC(N2CCN(Cc3cccnc3)CC2CCO)CC1` (stereo not given) yielded an inhibition of -8.8%.
With `N#CC1(NC(=O)COC(=O)CSc2ccc(F)cc2)CCCCC1` the inhibition was -5.4%.
`COc1ccc(-c2cc(C(=O)N(C)Cc3ccc(OC)c(OC)c3OC)c3ccccc3n2)cc1OC` was tested, and the inhibition was 41.5% (active).
For `CCC(C)N1C(=O)S/C(=C/c2ccc(Sc3nc4ccccc4[nH]3)o2)C1=O` (stereo not given), the inhibition was 32.9% (active).
In the case of `COc1ccc(CCNC2=C(Cl)C(=O)N(Cc3ccccc3)C2=O)cc1OC`, the inhibition was 13.4%.
With `Cc1ccn2c(=O)c(C(=O)NCCC3=CCCCC3)c(O)nc2c1` the inhibition was -8.96%.
Compound `Cc1ccc(C)c(NC(=O)CN(C)C(=O)COc2ccc3ccccc3c2)c1` has an inhibition of -15%.
`CCCC(O)(c1ccc(OC)cc1)C(CN(C)C)c1ccccc1` (stereo not given) gave an inhibition of -7.01%.
Compound `COc1ccccc1N(C)S(=O)(=O)c1ccc(C(=O)N2CCC(C(N)=O)CC2)cc1` has an inhibition of -7.95%.
With `O=C(OCC(=O)N1CCc2ccccc21)C1CCCN1S(=O)(=O)c1ccc(Cl)cc1` (stereo not given) the inhibition was -8.54%.
